From PubChem BioAssay (NCI)
The panel holds about 79,000 compounds, 15% with a hit somewhere; the sample as a whole holds those more often. Unmarked numbers belong to inactive results. The source made the active and inactive calls. Cut-off read from the data, not from the text of the source: active = growth inhibition above about 70%; inactive = the rest.

What was measured:
[1] = NCI Yeast Anticancer Drug Screen. Data for the rad50 strain (AID 155);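 note: 0% = growth of vehicle-only cultures of the same strain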; details: S. cerevisiae rad50 strain growth inhibition; at 50.0 µM; active compounds read high
Outline: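 Readout: growth inhibition relative to vehicle-treated cultures. Compound exposure was carried out in a genetically defined yeast strain deficient in DNA damage repair.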

[2] = NCI Yeast Anticancer Drug Screen. Data for the mec2-1 strain (AID 157); details: S. cerevisiae mec2-1 strain, at 50.0 µM, active compounds read high
Outline: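 Vehicle-treated cultures served as reference for growth inhibition of compound-exposed mec2-1 yeast.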

[3] = NCI Yeast Anticancer Drug Screen. Data for the sgs1 mgt1 strain (AID 161);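 note: 0% = growth of cultures given vehicle only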; details: S. cerevisiae sgs1 mgt1 strain, at 50.0 µM, active compounds read high
Outline: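 Test agents were incubated with a DNA-repair-mutant yeast strain. Growth was then read and compared against vehicle-treated controls.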

[4] = NCI Yeast Anticancer Drug Screen. Data for the cln2 rad14 strain (AID 165);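 note: 0% = growth equal to vehicle treated cultures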; details: S. cerevisiae cln2 rad14 strain, at 50.0 µM, active compounds read high
Outline: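 Each compound was tested on cln2 rad14 yeast. Inhibition of growth was calculated against vehicle-exposed controls.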

[5] = NCI Yeast Anticancer Drug Screen. Data for the bub3 strain (AID 167); details: S. cerevisiae bub3 mutant strain, at 50.0 µM, active compounds read high
Outline: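 Readout: yeast growth inhibition, expressed relative to vehicle-only wells. The test organism is a mutant strain from a panel with lesions in DNA repair or checkpoint genes.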

[6] = NCI Yeast Anticancer Drug Screen. Data for the mlh1 rad18 strain (AID 175); details: S. cerevisiae mlh1 rad18 strain growth inhibition; at 50.0 µM; active compounds read high
Outline: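 Vehicle-treated cultures served as the reference for growth inhibition in a yeast strain carrying DNA damage repair alterations exposed to each compound.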

SMILES	growth inhibition [1]	growth inhibition [2]	growth inhibition [3]	growth inhibition [4]	growth inhibition [5]	growth inhibition [6]
CCOC(=O)CC1(c2ccccc2)OC(=O)c2ccccc21 (stereo not drawn)	9.05%	13.2%	8.65%	4.75%	16.9%	-11.2%
COc1ccccc1/C=C(\C)C(=O)O	10.8%	-15.3%	-6.2%	0.05%	-11.3%	-16.1%
CC(C)CC(NC(=O)OC(C)(C)C)C(=O)O (stereo not drawn)	-44.6%	-51.7%	-9.6%	14.6%	-29.2%	-16.9%
C(=N\N1CCN(/N=C/c2ccc3ccccc3n2)CC1)/c1ccc2ccccc2n1	38.1%	13.1%	11.9%	26.5%	1.5%	32.4%
NC(=O)NNC(=O)Cc1ccccc1	1.35%	-0.25%	-1.95%	0.55%	-0.95%	-3.45%
COc1ccc2[nH]c3c(c2c1)[C@H](c1ccccc1)C[C@@H]1C(=O)N(c2ccccc2)C(=O)[C@H]31	-5.25%	-6.65%	1.75%	0.65%	-8.9%	-7.95%
CC(C)/C(=N\[N+](C)(C)C)c1ccccc1	0.4%	-22.8%	-21.8%	-3.05%	-22.7%	5.15%
Cc1cc(C)cc(N)c1	1.7%	-29.9%	-5.1%	-8.85%	-5.25%	-10%
CCCCCCC(C)C(CC)(C(=O)OCC)C(=O)OCC (stereo not drawn)	-16.1%	6.55%	-0.2%	12.1%	-14.3%	7.65%
O=C1C/C(=C\c2ccccc2O)C(=O)c2ccccc21	66.3%	61.1%	83.4% (active)	57.8%	54.8%	82.8% (active)
NC(=O)C(=O)N/N=C1\C(=O)N(c2ccc(Cl)cc2Cl)C(=O)C1C(=O)Nc1ccc(Cl)cc1Cl (stereo not drawn)	-0.65%	-0.55%	-15.5%	22.4%	-14.2%	-16.3%
CC(=NC1CCCCC1)c1ccccc1O	24.4%	-11.1%	-3.35%	-23.9%	13.6%	16.8%
O=C1C=C(Nc2ccccc2C(=O)CC(=O)C(=O)Nc2ccc(Cl)c(Cl)c2)c2ccccc2C1=O	-14.1%	5.7%	3.2%	-30.9%	-24.2%	-7.15%
CC(C)(S)CNCCSC(=O)c1ccccc1	2.8%	-0.2%	23.1%	-16.1%	63.5%	30.1%
C/C(=N/NC(=O)c1ccccc1)C(=O)c1ccccc1	-4.4%	-12.2%	-2.65%	-1.2%	6%	-0.15%
CCCCCCCCN(CCCCCCCC)CC(O)c1ccc2cc(Br)c3ccccc3c2c1 (stereo not drawn)	25.9%	26.2%	46.5%	47.1%	24%	49.4%
O=C(OCc1ccccc1C1CSCSC1)c1cc(C(=O)OCc2ccccc2C2CSCSC2)c(C(=O)OCc2ccccc2C2CSCSC2)cc1C(=O)OCc1ccccc1C1CSCSC1	5.3%	-17.7%	-10.6%	1.65%	6.1%	-8.8%
COc1ccc(NC(=O)CC(=O)N2N=C(N(CCC#N)c3ccc(Cl)cc3)CC2c2ccccc2)cc1 (stereo not drawn)	16.5%	-17%	-1.55%	7.5%	2.05%	-6.05%
Cn1c(=O)c(-c2ccccc2)cc2ccccc21	-9.9%	-12.9%	-3.85%	-1.95%	-1.15%	-16.6%

SMILES	growth inhibition [1]	growth inhibition [2]	growth inhibition [3]	growth inhibition [4]	growth inhibition [5]	growth inhibition [6]
N/C(=N\O)c1c(Br)n(C2OC(CO)C(O)C2O)c2ncnc(N)c12 (stereo not drawn)	12.1%	11.7%	4.7%	10.8%	-2.05%	1.75%
Cn1cnc2cc([N+](=O)[O-])ccc21	-9.6%	-7.95%	-32.2%	-24.6%	-9.6%	8.8%
CC(=O)OCC1OC(OC(C)=O)C(NC(=S)N(C)N=O)C(OC(C)=O)C1OC(C)=O (stereo not drawn)	0.65%	-8.4%	-16.9%	12.4%	-19.3%	-40.3%
Nc1nc(N)nc(-c2ccco2)n1	-15.1%	-6.6%	-27.1%	-81.8%	-0.85%	-5.2%
O=[N+]([O-])c1ccc(N=N/C(=N\Nc2ccccc2)c2nc3ccccc3[nH]2)c([N+](=O)[O-])c1	7.45%	-5.2%	-7.35%	19.6%	-4.35%	15.2%
S=C(Nc1ccccc1)N1CCN(c2ccccc2Cl)CC1	10.7%	-1.65%	8.25%	-33.9%	-2.15%	13.1%
Cc1cccc(C(C#N)c2ccc(N)cc2)c1 (stereo not drawn)	-35.2%	-61%	-4.65%	11.7%	-46%	-18.4%
CCCCCC/C=C\CCCCCCCCCc1cccc(OC)c1O	18.4%	6.65%	-4.3%	14.5%	7.8%	11.7%
CC(=O)Oc1cc(C(F)(F)F)ccc1C(=O)OC1(C)OC(=O)c2ccc(C(F)(F)F)cc2O1 (stereo not drawn)	-34.1%	-12.9%	-21.4%	-2.85%	-13.9%	-16.9%
NC1=NN(c2ccccc2)C(=O)C1/C(=N\NC(=O)c1cc2ccccc2cc1O)C(=O)Nc1cccc(C(F)(F)F)c1 (stereo not drawn)	47%	15.7%	-33.5%	19.9%	20.5%	31.4%
CCN(CC)CCC(C(=O)O)(c1ccccc1)C1(O)CCCC1 (stereo not drawn)	-7.5%	-13.3%	-7.9%	-26.8%	7.1%	-25.9%
O=[N+]([O-])c1cc2c(cc1Br)C1C(C3C2C2(Cl)C(Cl)=C(Cl)C3(Cl)C2(Cl)Cl)C2(Cl)C(Cl)=C(Cl)C1(Cl)C2(Cl)Cl (stereo not drawn)	31.7%	5.4%	24.6%	11.8%	11.2%	8.1%
CN(C)C(=O)CCCCC(=O)N(C)C	16.5%	-5.2%	1.45%	-14.7%	5.65%	-22.2%
C[Si](C)(C)c1ccc(CC2(Cc3ccc([Si](C)(C)C)cc3)CCNC2)cc1	-32.9%	-39%	-19.9%	3.75%	-10.2%	-25.9%
COc1cc2c(SCCN(C)C)nc3ccccc3c2c2ccccc12	89.9% (active)	92.3% (active)	90.8% (active)	87.8% (active)	91.5% (active)	89.1% (active)
CC(Cc1ccccc1)NC(=O)c1ccncc1 (stereo not drawn)	2.5%	7.45%	-5.4%	-39.7%	-0.85%	2%
CCCc1nc2ccccc2c(=O)n1/N=C/c1ccc(Cl)cc1Cl	-11.7%	0.4%	0.05%	3%	-3.45%	-3.4%
O=c1c2ccccc2oc2nc3ccc(Cl)cc3n12	-6.3%	-7.5%	0.45%	-30.9%	10.6%	-1.85%
COC(=O)C(=O)c1c(-c2ccc(O)c(OC)c2)[nH]c2[nH]n(-c3ccccc3)c(=O)c2c1=O	24.6%	-17.2%	-1.75%	-30.1%	14.8%	14.5%
